TDP1 cell CPT: DT40-hTDP1 cell growth loss with CPT. chicken DT40 Tdp1-/-;hTDP1 cells + 20 nM CPT, ATP luminescence, 48 h. Potency, µM (top dose mostly 46.2 µM), inactives show at the highest dose activity change, negative = growth inhibition, most hits filed as inhibitors. 12% of 420,000 active. AID 686979; further: potency means the concentration at half of the fitted maximal effect; nearly all actives have a fitted effect of over 55% in size
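Cell growth measured by CellTiter-Glo luminescence after a minimum 48 h, 37 C compound exposure with 20 nM CPT in Tdp1-knockout DT40 cells stably expressing hTDP1, seeded 400/well; qHTS titration format.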
HT1080NT lethal: kills 2HG-producing HT-1080-NT fibrosarcoma cells | HT-1080-NT fibrosarcoma viability, CellTiter-Glo ATP luminescence, 48 h | Potency, µM (series often up to 46.1 µM), without a hit: at the highest dose activity, negative = less viability, hits mostly cytotoxic | 1.6% of 360,000 active;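 further: NT is the 2HG producing partner of a matched IDH1 knockdown line; potency means the concentration at half of the fitted maximal effect; 0% = DMSO-treated cells and -100% = media-only wells without cells; nearly all actives have a fitted effect of over 55% in size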
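Viability by CellTiter-Glo luminescence after 48 h compound exposure at 37C of HT-1080-NT cells (750/well, RPMI, 5% FBS). % activity scaled between DMSO wells and medium-only wells, then curve-fitted and categorized by curve class.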
HT1080 IDH1KD tx: toxicity to HT-1080 IDH1 knockdown cells (counter line). HT-1080 IDH1 knockdown viability, ATP luminescence, 48 h. Potency, µM (top dose mostly 46.1 µM), without a hit: at the highest dose activity, negative = toxicity, usual class: cytotoxic. 2% of 360,000 active;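 further: potency means the concentration at half of the fitted maximal effect; 0% = DMSO wells and -100% = cell-free medium wells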
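Using the IDH1-knockdown HT-1080 line run in the same batch and compound series as the NT line, viability after 48 h at 37 °C was determined by CellTiter-Glo luminescence and expressed as % activity.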
ELG1 DNA repair: blocks ELG1-dependent DNA repair in HEK293T cells | HEK293T ELG1-luciferase reporter, luminescence, 16 h; DNA damage induced by 5-fluorouridine | Potency, µM (titrated, usually from 46.1 µM), for the others: top-dose activity change, negative = inhibition, most hits filed as inhibitors | 2.3% of 330,000 active; further: potency means the concentration at half of the fitted maximal effect; nearly all actives have a fitted effect of over 55% in size
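In this reporter screen, reduction of luminescence relative to DMSO vehicle indicated activity. Compounds and 5-fluorouridine were added together to 2,000 cells per well, incubated for 16 hr at 37 °C, then developed with ONE-Glo.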
IL-1B inflam inh: inhibitors of inflammasome signaling (IL-1 beta secretion); activity change, % at 57.5 µM; THP-1 LPS/ATP IL-1B secretion, AlphaLISA, 16 h; active compounds read low; AID 743279; 4.7% of 360,000 active; in the data active means activity change below about -50%; inconclusive means mostly about -30% to -49%
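Secreted IL-1B measured by AlphaLISA bead assay after 16 h compound exposure of THP-1 cells; compounds (final up to 57.5 uM) added 1 h before LPS (250 ng/mL) and ATP (1.25 mM) stimulation; lower signal means less secretion.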
TDP1 cell noCPT: qHTS for Inhibitors of human tyrosyl-DNA phosphodiesterase 1 (TDP1): qHTS in cells in absence of CPT; DT40 Tdp1-/- hTDP1 cells, no CPT, ATP luminescence, 48 h; Potency, µM (series often up to 46.2 µM), inactives show at the top dose activity change, negative = growth inhibition, usual class: inhibitors; 15% of 420,000 active; AID 686978, 2013; further: potency means the concentration at half of the fitted maximal effect; nearly all actives have a fitted effect of over 55% in size
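Chicken DT40 Tdp1-/- cells stably complemented with human TDP1 were seeded at 400 cells/well with DMSO in place of 20 nM camptothecin. After compound pinning, cells grew at least 48 hr at 37 °C; viability read by CellTiter-Glo luminescence.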
The depositor's hits bear a star. The list is not random: actives were taken first. Their share in the collection is about 19%. Unless noted, the call rests on the fitted dose curve; in most records, active means well fitted curve in the direction sought with a large enough effect; inconclusive means small, poorly fitted or top-dose-only effect, or another doubt; inactive means no such curve, though single readings can be large; an effect the other way counts as inactive or inconclusive. Unless noted, on the % scale 0 is the no-effect control and ±100 the full control effect.

How did COc1ccc(NC(=O)CSc2nnc(NC(=O)c3ccc(S(=O)(=O)N4CCOCC4)cc3)s2)cc1 do in these assays?
TDP1 cell CPT: -9%; HT1080NT lethal: 19%; HT1080 IDH1KD tx: 2%; ELG1 DNA repair: inconclusive; IL-1B inflam inh: -9; TDP1 cell noCPT: -14%

How did COc1ccc(C(=O)/C=C/Nc2ccc([N+](=O)[O-])cc2C)c(OC)c1 do in these assays?
TDP1 cell CPT: -24%; HT1080NT lethal: 15%; HT1080 IDH1KD tx: 11%; ELG1 DNA repair: 23%; IL-1B inflam inh: -3; TDP1 cell noCPT: inconclusive

How did O=C(O)Cc1sc(Nc2cccc3ccccc23)nc1-c1ccc(Cl)cc1 do in these assays?
TDP1 cell CPT: 3%; HT1080NT lethal: 12µM*; HT1080 IDH1KD tx: -20%; ELG1 DNA repair: 14%; IL-1B inflam inh: 22; TDP1 cell noCPT: -4%

How did CC(C)CCN(C(=O)c1ccccn1)c1c(N)n(Cc2ccccc2)c(=O)[nH]c1=O do in these assays?
TDP1 cell CPT: -12%; HT1080NT lethal: 9%; HT1080 IDH1KD tx: 13%; ELG1 DNA repair: -1%; IL-1B inflam inh: 19; TDP1 cell noCPT: -15%

Results for CSCCC(C(=O)NC(C)(C)C)n1c(-c2ccc(C)cc2)nc2ccccc21 (centres undefined) ?
TDP1 cell CPT: inconclusive; HT1080NT lethal: 9%; HT1080 IDH1KD tx: 4%; IL-1B inflam inh: 4; TDP1 cell noCPT: inconclusive

Results for CS(=O)(=O)N1CCC2(CCCN(C(=O)Nc3cccc(C#N)c3)C2)CC1 ?
TDP1 cell CPT: -1%; TDP1 cell noCPT: 0%

What do the screens show for `CCOC(=O)/C(=N/Nc1ccc(OC)cc1)N1CCCc2ccccc21`?
TDP1 cell CPT: -25%; HT1080NT lethal: -15%; HT1080 IDH1KD tx: -14%; ELG1 DNA repair: -3%; IL-1B inflam inh: -53*; TDP1 cell noCPT: inconclusive

What do the screens show for `O=C(Nc1ccccc1)c1ccc(NCC2CCCO2)c(S(=O)(=O)N2CCOCC2)c1` (centres undefined)?
TDP1 cell CPT: -18%; HT1080NT lethal: -6%; HT1080 IDH1KD tx: -2%; ELG1 DNA repair: 23µM*; IL-1B inflam inh: -3; TDP1 cell noCPT: inconclusive

What do the screens show for `COc1ccc(CNC(=O)c2ccccc2SCC(=O)N2CCCC2)cc1OC`?
TDP1 cell CPT: 2%; HT1080NT lethal: -11%; HT1080 IDH1KD tx: -4%; ELG1 DNA repair: 17%; IL-1B inflam inh: -1; TDP1 cell noCPT: -7%

How did O=C(CC1CCCC1)Nc1ccc(Br)cc1 do in these assays?
TDP1 cell CPT: -1%; HT1080NT lethal: 1%; HT1080 IDH1KD tx: -15%; ELG1 DNA repair: inconclusive; IL-1B inflam inh: -56*; TDP1 cell noCPT: -14%

Results for CCNC(=O)Cc1ccc(NC(=O)N2CCCCc3ccccc32)cc1 ?
TDP1 cell CPT: -14%; TDP1 cell noCPT: -11%

Results for CN(C)c1ccc(C(CNC(=O)c2ccc(C#N)cc2)c2c[nH]c3ccccc23)cc1 (centres undefined) ?
TDP1 cell CPT: inconclusive; HT1080NT lethal: -17%; HT1080 IDH1KD tx: -26%; ELG1 DNA repair: inconclusive; IL-1B inflam inh: inconclusive; TDP1 cell noCPT: 21µM*

Results for CC1(C(=O)N2Cc3ccccc3C2)CCN1C(=O)C1(c2ccccc2)CC1 (centres undefined) ?
TDP1 cell CPT: inconclusive; HT1080NT lethal: 22%; HT1080 IDH1KD tx: 2%; IL-1B inflam inh: 18; TDP1 cell noCPT: 21µM*

Results for Cc1ccc(-c2noc(C(C)NC(=O)c3ccco3)n2)cc1 (centres undefined) ?
TDP1 cell CPT: 16µM*; TDP1 cell noCPT: 12µM*

What do the screens show for `CCCn1c(N)c(C(=O)CN(C)CC(=O)Nc2ccccc2C(F)(F)F)c(=O)[nH]c1=O`?
TDP1 cell CPT: 15µM*; HT1080NT lethal: -1%; HT1080 IDH1KD tx: -6%; ELG1 DNA repair: 9.2µM*; IL-1B inflam inh: 12; TDP1 cell noCPT: 21µM*
